# Laboratory results published in paper PMC7819943, “Rice protein-binding microarrays: a tool to detect cis-acting elements near promoter regions in rice”.
# In all, about 35,000 sequences were measured (“fluorescence intensity (a.u.)”: median about 10,000, highest 2% from about 52,000 on). The list comes from a sample in which the highest values are over-represented; it also holds similar and randomly drawn sequences.
# Target: T1, OsWOX13 (Oryza sativa, UniProt Q5QMM3 1-267)
# T1 sequence: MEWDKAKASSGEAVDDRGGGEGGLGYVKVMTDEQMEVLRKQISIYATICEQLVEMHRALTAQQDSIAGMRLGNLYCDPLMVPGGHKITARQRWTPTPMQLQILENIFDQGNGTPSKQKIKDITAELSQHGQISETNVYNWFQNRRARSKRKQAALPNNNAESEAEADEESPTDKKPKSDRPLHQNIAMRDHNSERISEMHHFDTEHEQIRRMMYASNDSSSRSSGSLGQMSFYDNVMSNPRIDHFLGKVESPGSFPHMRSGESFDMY
# Assay: protein-binding microarray (RPBM); PBS, 2% BSA, 51.3 ng/ul salmon testes DNA, 50 uM zinc acetate, 200 nM TF, 25 C, 1 h; high values mean tight binding
# Details: protein: recombinant; tags: N-terminal polyhistidine and DsRed monomer fusion (pET32a); label: CyDye5-dUTP incorporated in the synthesized complementary strand; 3' TTTTT single-stranded linker to array surface; dsDNA, one strand shown
# How it was run: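 Per-feature fluorescence intensity (arbitrary units), read on an Axon 4000B scanner, is the binding signal. Transcription factors carrying an N-terminal polyhistidine tag and DsRed fusion were expressed in E. coli BL21-CodonPlus and purified on Ni–NTA. A custom Agilent array, made double-stranded by primer extension with Cy5-dUTP and blocked with 2% BSA, was incubated with 200 nM protein in PBS, 2% BSA, salmon testes DNA and 50 µM zinc acetate at 25 °C for 1 h and then washed.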
row,Sequence,binding signal
1,ATAGATGAAGAATAAATATGATTGGTAGAGAAGAGAGATGCGGAGTCACCTAGTGCAG,25600 fluorescence intensity (a.u.)
2,TCCAATTTACTAATTACCACTTTATACGTACAATTATTGACGGAGTCACCTAGTGCAG,23500 fluorescence intensity (a.u.)
3,GGGAAGGCGGCGATTGATTTGATTTGACCAAGATTGGTCGCGGAGTCACCTAGTGCAG,28700 fluorescence intensity (a.u.)
4,GTAATTTATATTGAAATGCAATTACTTCCTCCGTTTCACCCGGAGTCACCTAGTGCAG,21800 fluorescence intensity (a.u.)
5,GCTTAATTGAAGGAGCCATGGCAGCTGTCCTCTCCCGCCGCGGAGTCACCTAGTGCAG,53200 fluorescence intensity (a.u.)
6,TGAGTGATGACAGTAAGTAACTGAATCTGCTGAGTTCTGACGGAGTCACCTAGTGCAG,6590 fluorescence intensity (a.u.)
7,TTGTAATGGTGAAATCATGTTCAGTTTATTGTCGTACAAACGGAGTCACCTAGTGCAG,3710 fluorescence intensity (a.u.)
8,ATTGACTTGACGACCGCCATGAATTCATCTCATCTCATCTCGGAGTCACCTAGTGCAG,5970 fluorescence intensity (a.u.)
9,CGTCTGGGGTTTGATTGGGATTGAGGCGAATTCGGGCGGTCGGAGTCACCTAGTGCAG,34000 fluorescence intensity (a.u.)
10,AGATAATTGTGAAATAATTATATTGCGATTTGATAAAGTACGGAGTCACCTAGTGCAG,14700 fluorescence intensity (a.u.)
11,TAAGCCTAATTAATTTGTCATTAGCAAATGTTTACTATAGCGGAGTCACCTAGTGCAG,30300 fluorescence intensity (a.u.)
12,TCATTGATTGATTGGTACTACTACTGCTAGAAGAAAAGGCCGGAGTCACCTAGTGCAG,55200 fluorescence intensity (a.u.)
13,CATAGGATCAATTTAATATATTGACATGCCATTAGGCCATCGGAGTCACCTAGTGCAG,10600 fluorescence intensity (a.u.)
14,GAAATTAATAACAAATTAAAACCAGAGCCAGCTGACTGCTCGGAGTCACCTAGTGCAG,21700 fluorescence intensity (a.u.)
15,AAACCAATTTCAATTACCAATTACTCCCTAATATTAGCTACGGAGTCACCTAGTGCAG,18900 fluorescence intensity (a.u.)
16,TTGCACTGATTTTGTAACTTAAGGGATACGTCGTATCCGGCGGAGTCACCTAGTGCAG,6500 fluorescence intensity (a.u.)
17,AGATAATTTAATTGTTAACCATGTATGGCTGTAAGGGTATCGGAGTCACCTAGTGCAG,43900 fluorescence intensity (a.u.)
18,ATCAGCTGATTACCTCACTGCATCCGTATGATTCGACTTTCGGAGTCACCTAGTGCAG,7310 fluorescence intensity (a.u.)
19,CAAAATATACTAATTTCTTCAAGCAAAGGTCCAGCCCATCCGGAGTCACCTAGTGCAG,3240 fluorescence intensity (a.u.)
20,TCTGACCTGTATACTAATTTATGACCATATACTTAATCAACGGAGTCACCTAGTGCAG,5380 fluorescence intensity (a.u.)
21,AATGACATGGCAATCTCACCTTGGAGGTTTGTGCTTTGAACGGAGTCACCTAGTGCAG,4460 fluorescence intensity (a.u.)

row,Sequence,binding signal
1,TTGATTTGAAAGGTACTACCTCTGTTTCAGGTTAGAAAGTCGGAGTCACCTAGTGCAG,3380 fluorescence intensity (a.u.)
2,GTACATTTTAATGATTATATTATGATGATGAAAATTGTATCGGAGTCACCTAGTGCAG,15300 fluorescence intensity (a.u.)
3,AAATTGACAAGATAGATCAATATATAATATATCACTACACCGGAGTCACCTAGTGCAG,10200 fluorescence intensity (a.u.)
4,GTGATGATTTATTTTCGAACTATCTAGCTATTTATCTAGACGGAGTCACCTAGTGCAG,9370 fluorescence intensity (a.u.)
5,TACTACTAATTATTGTCTTCTTAGTAATCACCAAGTGTGCCGGAGTCACCTAGTGCAG,20700 fluorescence intensity (a.u.)
6,GTCACATCATTCTAATTTCAATTAAACTTCAAATTTTGGCCGGAGTCACCTAGTGCAG,12900 fluorescence intensity (a.u.)
7,ATGATTGGAGTCAAATTGAACTTGTACTGATGTGGAGGAGCGGAGTCACCTAGTGCAG,53400 fluorescence intensity (a.u.)
8,AGGTGTACATGATTGTTTGCTTCCTTGCTGCAGCTCGGCGCGGAGTCACCTAGTGCAG,14100 fluorescence intensity (a.u.)
9,GTTTGATTGCACATTATGTCCTTGGAGTTCTTCAACATAGCGGAGTCACCTAGTGCAG,55700 fluorescence intensity (a.u.)
10,CCAGATTGAGCTGTTGCGCACCACCATCCTGACCAGCTGCCGGAGTCACCTAGTGCAG,17400 fluorescence intensity (a.u.)
11,TTCCGATTGAGGAATGTTATTCACACAAGCGCAGGAGATGCGGAGTCACCTAGTGCAG,4130 fluorescence intensity (a.u.)
12,CGATTGATTGATTCTTGGTGCTCACTATCTCTAAATTGATCGGAGTCACCTAGTGCAG,59600 fluorescence intensity (a.u.)
13,TATCAAATTTATCCATTTGTTAATGTTGTAATAATTAAAACGGAGTCACCTAGTGCAG,6890 fluorescence intensity (a.u.)
14,TGAGGAGCAATTAATGAGTTTGATGGACAGAGATAATAGCCGGAGTCACCTAGTGCAG,9490 fluorescence intensity (a.u.)
15,GTGTATCATCTAGGTCCTAAATTGACACATCCCCTCTAGGCGGAGTCACCTAGTGCAG,10100 fluorescence intensity (a.u.)
16,TGTGATTAATTGGTAATCTGCTTTTACAAGCTTCAATTGCCGGAGTCACCTAGTGCAG,60400 fluorescence intensity (a.u.)
17,AGCTAAATCTGTGATTGCCGTTGCATCTAGCCACGTCGTCCGGAGTCACCTAGTGCAG,14600 fluorescence intensity (a.u.)
18,ATTTATTAATATTAATATTATTGTGGGAAATTTTAGAATGCGGAGTCACCTAGTGCAG,3460 fluorescence intensity (a.u.)
19,TTTAATCTTTAATATTGATTTTGCCACCAACTAAAACGGCCGGAGTCACCTAGTGCAG,4660 fluorescence intensity (a.u.)
20,CTTAACAACTGAACTGATTGAGACAGTAGATGAAATGGAACGGAGTCACCTAGTGCAG,21400 fluorescence intensity (a.u.)
21,GTCAATTTAGATTGCCGCGCTTACAATTAGTTCTCAGGAACGGAGTCACCTAGTGCAG,15100 fluorescence intensity (a.u.)
